According to PubChem BioAssay:
Activity calls are given as the source filed them.

Experiments:
[1] = system: Human papillomavirus type 1a protein E7 (residues 44-93); assay: HPV1a E7 fragment binders on microarrays, primary screen, biochemical, small-molecule microarray, residues 44-93, 635 nm fluorescence (AID 1108); conditions: small-molecule microarray binding, fluorescence 635 nm; higher = more signal;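 further: E7 fragment applied at 1 µg/mL in TBST for 1 h at 4 C; score combines spot fluorescence with its signal to noise ratio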
[2] = modulators of HCV replicon luciferase signal, primary screen, HCV replication inhibitor project, Huh7 cells, luciferase reporter (AID 1109); conditions: 48 h, higher = more signal;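 further: huh7 hepatoma cells harbouring a luciferase neomycin HCV replicon reporter; luciferase luminescence as measure of HCV replicon replication; test concentration not given here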
[3] = target: Left-right determination factor 2 (Homo sapiens) (UniProt O00292); assay: LEFTY2 binders on small-molecule microarrays, primary screen, biochemical, small-molecule microarray, 635 nm fluorescence scan (AID 1110); conditions: LEFTY2 binding, higher = more signal
Sequence of Left-right determination factor 2 (Homo sapiens) (O00292 whole entry, looked up): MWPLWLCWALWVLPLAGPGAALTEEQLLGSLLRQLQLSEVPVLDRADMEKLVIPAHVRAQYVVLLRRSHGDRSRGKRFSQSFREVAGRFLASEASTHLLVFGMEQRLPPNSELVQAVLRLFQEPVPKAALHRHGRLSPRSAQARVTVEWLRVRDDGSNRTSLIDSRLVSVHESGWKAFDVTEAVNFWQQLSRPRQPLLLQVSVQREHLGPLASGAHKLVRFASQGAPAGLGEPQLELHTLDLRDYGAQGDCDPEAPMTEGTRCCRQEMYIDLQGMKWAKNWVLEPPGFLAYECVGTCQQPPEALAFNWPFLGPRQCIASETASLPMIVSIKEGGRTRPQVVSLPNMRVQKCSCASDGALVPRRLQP

[4] = target: Calmodulin-1 (Homo sapiens) (UniProt P0DP23); assay: CALM1 binders on microarrays, EGTA buffer, profiling panel, biochemical, small-molecule microarray, Cy5-labelled CALM1 (AID 1111); conditions: Cy5-CALM1 binding fluorescence, higher = more signal;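 further: labelled calmodulin applied in Tris saline Tween buffer holding calcium plus EGTA and DTT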
[5] = target: Calmodulin-1 (Homo sapiens) (UniProt P0DP23); assay: calcium-bound CALM1 binders on microarrays, profiling panel, artefact control for SMM control-protein annotation, biochemical, small-molecule microarray, Cy5-labelled CALM1, plus calcium (AID 1112); conditions: Cy5-CALM1 binding fluorescence, higher = more signal;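 further: score merges spot fluorescence with signal to noise from triplicate slides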
[6] = small-molecule microarray binders of probe aWnt5a, primary screen, biochemical, biotinylated probe, 635/667 nm fluorescence (AID 1113); conditions: higher = more signal;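 further: score merges 667 nm fluorescence intensity with signal-to-noise per printed feature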
[7] = small-molecule microarray binders of probe aShh, primary screen, biochemical, biotinylated probe, 635/667 nm fluorescence (AID 1114); conditions: higher = more signal;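 further: probe is biotin-labelled aShh protein from a stem cell growth factor screen; measures binding of labelled protein to compounds printed on the slide; score merges feature fluorescence at 667 nm with signal-to-noise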
[8] = small-molecule microarray binders of probe aNog, primary screen, biochemical, biotinylated probe, 635/667 nm fluorescence (AID 1115); conditions: higher = more signal;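 further: probe is biotinylated aNog protein used at 0.15 µg/mL for 1 h at 4 C; z-score combines 667 nm fluorescence of each spot with its signal to noise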
[9] = target: Torsin-1A-interacting protein 1 (Homo sapiens) (UniProt Q5JTV8); assay: LAP1 binders from COS7 cell lysate, primary screen, small-molecule microarray, 635/667 nm fluorescence (AID 1116); conditions: COS7-hLAP1 lysate binding, 635 nm fluorescence, higher = more signal
Sequence of Torsin-1A-interacting protein 1 (Homo sapiens) (Q5JTV8 whole entry, looked up): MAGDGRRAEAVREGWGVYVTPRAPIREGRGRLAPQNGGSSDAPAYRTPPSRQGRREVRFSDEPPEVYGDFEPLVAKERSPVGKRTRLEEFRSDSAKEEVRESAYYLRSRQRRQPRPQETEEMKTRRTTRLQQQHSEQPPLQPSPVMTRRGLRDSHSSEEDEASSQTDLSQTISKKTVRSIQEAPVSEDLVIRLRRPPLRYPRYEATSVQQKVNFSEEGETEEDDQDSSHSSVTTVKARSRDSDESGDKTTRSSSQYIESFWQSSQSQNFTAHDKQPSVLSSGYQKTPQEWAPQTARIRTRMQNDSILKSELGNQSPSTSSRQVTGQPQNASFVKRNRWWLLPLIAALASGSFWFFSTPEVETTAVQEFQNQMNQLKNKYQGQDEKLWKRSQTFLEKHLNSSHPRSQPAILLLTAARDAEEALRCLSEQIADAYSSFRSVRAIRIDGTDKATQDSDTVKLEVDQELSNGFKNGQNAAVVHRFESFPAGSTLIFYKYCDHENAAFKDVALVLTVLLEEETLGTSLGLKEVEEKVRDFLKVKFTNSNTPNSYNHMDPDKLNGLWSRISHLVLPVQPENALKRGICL

[10] = target: Alpha-bungarotoxin (Bungarus multicinctus) (UniProt P60615); assay: alpha-bungarotoxin binders on microarray, profiling panel, artefact control for SMM control protein annotation, biochemical, small-molecule microarray, Alexa647 label, 635/667 nm fluorescence (AID 1117); conditions: alpha-BTX-A647 binding fluorescence, higher = more signal
Sequence of Alpha-bungarotoxin (Bungarus multicinctus) (P60615 whole entry, looked up): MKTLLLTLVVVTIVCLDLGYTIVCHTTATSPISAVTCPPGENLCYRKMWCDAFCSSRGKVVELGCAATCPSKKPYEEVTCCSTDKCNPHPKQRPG

Albumin (Bos taurus) = Albumin (Bos taurus) (UniProt P02769); assay: bovine serum albumin binders on microarray, profiling panel, artefact control for SMM control protein annotation, biochemical, small-molecule microarray, Alexa647 label, 635/667 nm fluorescence (AID 1118); conditions: BSA-A647 binding, fluorescence 635 nm, higher = more signal;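 further: score merges 667 nm emission intensity and signal-to-noise per printed compound spot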
Sequence of Albumin (Bos taurus) (P02769 whole entry, looked up): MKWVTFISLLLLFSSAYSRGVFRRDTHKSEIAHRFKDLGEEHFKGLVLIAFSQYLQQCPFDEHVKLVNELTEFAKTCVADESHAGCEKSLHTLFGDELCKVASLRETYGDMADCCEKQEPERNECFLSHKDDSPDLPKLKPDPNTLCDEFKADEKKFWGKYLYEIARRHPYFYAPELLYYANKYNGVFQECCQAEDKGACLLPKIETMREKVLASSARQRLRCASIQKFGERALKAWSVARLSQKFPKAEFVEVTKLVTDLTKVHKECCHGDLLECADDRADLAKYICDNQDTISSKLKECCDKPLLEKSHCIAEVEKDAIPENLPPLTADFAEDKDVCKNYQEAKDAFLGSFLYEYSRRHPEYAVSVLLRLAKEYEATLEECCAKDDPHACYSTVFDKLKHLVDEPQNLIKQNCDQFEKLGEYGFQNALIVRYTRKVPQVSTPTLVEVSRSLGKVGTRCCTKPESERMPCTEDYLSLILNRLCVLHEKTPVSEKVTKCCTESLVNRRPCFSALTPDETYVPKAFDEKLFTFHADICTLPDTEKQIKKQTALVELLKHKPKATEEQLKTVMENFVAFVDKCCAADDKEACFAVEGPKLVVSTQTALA

[11] = small-molecule microarray binders of probe aXIP, primary screen, biochemical, NeuroSMM set, 635/667 nm fluorescence (AID 1119); conditions: higher = more signal, called active from +8 up or from −8 down;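 further: probe is the protein aXip251-270 applied at 1 µg/mL to compound-printed slides; binding of probe to printed compounds measured as 667 nm fluorescence plus signal to noise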
[12] = small-molecule binders of probe aNOTCH3, primary screen, biochemical, small-molecule microarray, 635/667 nm fluorescence (AID 1120); conditions: higher = more signal;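 further: probe is a biotin-tagged antibody raised against NOTCH3 rather than NOTCH3 protein; score merges spot fluorescence near 667 nm with spot signal to noise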
[13] = small-molecule binders of probe aNOTCH2, primary screen, biochemical, small-molecule microarray, 635/667 nm fluorescence (AID 1121); conditions: higher = more signal;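 further: score merges feature fluorescence read at 667 nm with its signal to noise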
[14] = target: Carbonic anhydrase 2 (Homo sapiens) (UniProt P00918); assay: CAII small-molecule binders, profiling panel, biochemical, small-molecule microarray, Alexa647-labelled CAII (AID 1122); conditions: CAII-A647 binding fluorescence, higher = more signal
[15] = COS7 lysate on small-molecule microarray, probe aHis, 635 nm (AID 1123); conditions: COS7 cell lysate, fluorescence, higher = more signal;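 further: z-score combines 667nm fluorescence intensity with signal-to-noise per printed compound spot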
[16] = compound binding in COS7 lysate, probe aLAP1, primary screen, cell lysate, small-molecule microarray (AID 1124); conditions: probe aLAP1, fluorescence, higher = more signal;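 further: lysate comes from COS7 cells expressing LAP1 and is applied at 0.3 µg/mL; score merges spot fluorescence near 667 nm with signal-to-noise over triplicate slides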
Sam68 (KHDRBS1) = assay: Sam68 small-molecule binders, primary screen, biochemical, small-molecule microarray, 635 nm fluorescence (AID 1125); conditions: small-molecule microarray binding, higher = more signal;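 further: score merges 667 nm channel intensity with signal to noise over triplicate slides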
[17] = system: Chordin-like protein 2 (CHRDL2); assay: CHRDL2 small-molecule binders, primary screen, biochemical, small-molecule microarray, 635 nm fluorescence (AID 1126); conditions: small-molecule microarray binding, fluorescence 635 nm; higher = more signal;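 further: printed compound slides probed with Chrdl2 protein at 4 µg/mL for 1 h at 4 C; score merges 667 nm emission intensity with signal to noise over three replicate slides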
[18] = target: Concanavalin-A (Canavalia ensiformis) (UniProt P02866); assay: ConA small-molecule binders, primary screen, artefact control for SMM control protein annotation, biochemical, small-molecule microarray, Alexa647 label, 635 nm (AID 1127); conditions: ConA-A647 binding fluorescence, higher = more signal;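 further: z combines 667 nm emission intensity with signal-to-noise across three replicate slides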
Sequence of Concanavalin-A (Canavalia ensiformis) (P02866 whole entry, looked up): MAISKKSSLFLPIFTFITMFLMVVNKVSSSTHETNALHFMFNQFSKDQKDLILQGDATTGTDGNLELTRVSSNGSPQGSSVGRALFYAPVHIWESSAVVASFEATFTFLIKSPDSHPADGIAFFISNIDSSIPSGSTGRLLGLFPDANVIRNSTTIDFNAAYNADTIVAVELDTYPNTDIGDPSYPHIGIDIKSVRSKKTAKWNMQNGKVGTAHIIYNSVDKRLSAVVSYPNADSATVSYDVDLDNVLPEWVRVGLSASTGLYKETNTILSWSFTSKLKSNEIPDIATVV

| SMILES | composite z-score [1] | z-score [2] | composite z-score [3] | composite z-score [4] | composite z-score [5] | composite z-score [6] | composite z-score [7] | composite z-score [8] | composite z-score [9] | composite z-score [10] | composite z-score (Albumin (Bos taurus)) | composite Z-score [11] | composite z-score [12] | composite z-score [13] | composite z-score [14] | composite z-score [15] | composite z-score [16] | composite z-score (Sam68 (KHDRBS1)) | composite z-score [17] | composite z-score [18] |
| --- | --- | --- | --- | --- | --- | --- | --- | --- | --- | --- | --- | --- | --- | --- | --- | --- | --- | --- | --- | --- |
| COc1ccc([Si](C)(C)[C@H]2[C@H](CCO)O[C@@]3(C(=O)N(Cc4ccc(N5CCCCC5=O)cc4)c4ccccc43)[C@@H]2C)cc1 | 0.247 | -4.77 | 0.139 | 1.49 | 1.02 | -0.116 | 0.0141 | 0.338 | 0.643 | 1.7 | 0.643 | -0.247 (inactive) | 0.25 | -0.0846 | 0.596 | 1.79 | 0.109 | 1.3 | -0.0425 | 1.12 |
| CCc1cccc(NC(=O)O[C@H]2[C@H](OC(=O)Nc3ccccc3)[C@@H](OC(=O)Nc3ccccc3)[C@@H](OC)O[C@@H]2CO)c1 | 1.51 | -3.51 | 0.273 | 1.19 | -0.291 | 0.0267 | 0.19 | 1.34 | 2.41 | 1.2 | 0.819 | -0.477 (inactive) | 0.163 | -0.0527 | 0.806 | 2.69 | 0.421 | 1.29 | -0.061 | 1.14 |
| C#CCNC(/C=C/c1ccccc1)CO (stereo not given) | 0.105 | 0.501 | 0.421 | -0.0934 | -0.448 | -0.172 | 0.0121 | -0.0784 | 0.296 | 0.331 | -0.086 | 0.234 (inactive) | -0.104 | -0.115 | -0.152 | 0.14 | -0.0995 | 0.134 | 0.3 | 0.262 |
| COc1ccc([C@H]2C[C@H]3C(Br)=C[C@]2(OC)C(=O)[C@]32CO2)cc1 | -0.681 | -2.26 | 0.219 | -0.408 | -0.668 | -0.113 | -0.0769 | -0.176 | 0.42 | -0.268 | 0.504 | -0.145 (inactive) | -0.0918 | -0.161 | 0.545 | -0.332 | 0.542 | -0.72 | 0.388 | 0.0428 |
| CCOC(=O)C[C@H]1[C@H](OC(=O)c2cc3ccccc3oc2=O)[C@@H](NC(=O)c2ccc3ccccc3c2)c2cc(OCCCO)ccc2N1C(=O)c1ccc2ccccc2n1 | -0.0309 | -1.15 | 0.57 | -0.0337 | -0.463 | 0.0554 | -0.138 | 0.193 | 0.529 | 0.992 | 0.668 | 0.575 (inactive) | 0.0842 | -0.122 | 0.426 | 0.193 | 0.155 | 0.325 | 0.731 | 0.536 |
| C=CCOC(=O)[C@@H]1[C@H]2C(=O)O[C@H](c3ccccc3)[C@H](c3ccccc3)N2[C@H](c2ccc(OCCOC(=O)[C@H]3C[C@H]4C(=O)N5CCC[C@H]5C(=O)N4[C@H]3c3ccc(O)cc3)cc2)[C@@]12C(=O)Nc1ccccc12 | -0.747 | -1.31 | 0.382 | 1.27 | 0.699 | 0.0047 | 0.14 | 0.305 | 0.87 | 1.33 | -0.876 | 0.223 (inactive) | -0.125 | -0.185 | 0.252 | 1.12 | 0.333 | 1.27 | 0.95 | 1.19 |
| CCN1C(C)=C(C(=O)OC)[C@@H](c2ccccc2)N2C(=O)[C@@]3(C(=O)OC)O[C@@]12[C@@H]1C(=O)CCC[C@@H]13 | 0.0258 | -0.216 | 1.38 | -1.2 | -1.08 | -0.0758 | 0.0637 | -0.43 | 0.157 | -0.954 | -0.439 | -0.166 (inactive) | -0.0345 | -0.195 | 0.558 | -0.503 | -0.227 | 0.475 | 1.46 | -0.92 |
| C[C@H]1NC(=O)[C@@H](C)NC(=O)[C@@]23C(=O)N[C@@H](Cc4ccccc4)C2[C@H](C)[C@@]2(C)O[C@H]2C3/C=C/C/C=C\CNC1=O (stereo not given in full) | -0.569 | -0.175 | 0.182 | -0.809 | -1.32 | -0.0758 | -0.221 | -0.0684 | -0.485 | 0.393 | -0.631 | 0.0894 (inactive) | -0.195 | -0.126 | 0.502 | -0.482 | -0.599 | -0.344 | 0.274 | -0.888 |
| C=CC[C@]1(C(=O)NCC(O)CO)N=C(c2ccc(OCCCO)cc2)O[C@H]1c1ccccc1 (stereo not given in full) | -0.72 | -0.294 | -0.418 | 1.66 | 1.12 | -0.0286 | 0.108 | 0.402 | 3.97 | 1.29 | 0.704 | 1.59 (inactive) | -0.0391 | -0.0877 | 0.793 | 3.04 | 1.3 | -0.126 | -1.43 | -0.49 |
| C=C(C(=O)CC[C@H](OC(=O)c1ccccc1-c1ccccc1C(=O)O)c1ccc(CO)o1)C(C)C | 1.24 | -1.3 | 0.408 | 0.506 | -0.698 | 0.0214 | -0.276 | 0.265 | 0.875 | 0.905 | 0.178 | -0.555 (inactive) | -0.068 | -0.0986 | 0.368 | 0.23 | 1.47 | 1.26 | 0.442 | 1.07 |
| CCCNC(=O)[C@@H]1c2ccccc2C(=O)N(C2CCCCC2)[C@H]1c1ccc(CO)cc1 | 1.44 | -1.32 | 0.454 | 0.674 | -0.616 | -0.131 | 0.131 | -0.278 | 0.65 | 0.765 | 0.334 | 0.474 (inactive) | 0.103 | -0.106 | 0.293 | 2.72 | 0.711 | 1.29 | 0.179 | 1.03 |
| COc1cccc([C@@H]2[C@@H](C)CC[C@H]3C(=O)N(C)[C@@H](C(C)C)C(=O)N23)c1 | 0.148 | 0.512 | 0.375 | -0.169 | -0.562 | -0.204 | -0.0011 | -0.141 | 1.11 | 0.0641 | -0.199 | 0.4 (inactive) | -0.0111 | -0.181 | -0.155 | 0.0706 | -0.343 | 0.346 | 0.466 | 0.416 |
